The term inhibition denotes the drop in the measured response relative to a control, in per cent.

“And” between values parts separate entries of the source, which are not always exact repeats. Equal values may be shown once. In all, about 190,000 compounds went through this assay and about 6,900 (3.6%) were called active. For the sample, actives were picked, then their nearest neighbours and some compounds at random. Unmarked numbers belong to inactive results. No stated cut-off is given here; in the data, active means inhibition above about 50%; inactive means the rest.

99 compounds from PubChem BioAssay AID1671202 (University of Kansas High Throughput Screening Laboratory, 2021) can be followed below.

This assay deals with Huntingtin (Homo sapiens) (UniProt P42858). Nature of the assay: mutant huntingtin-calmodulin interaction inhibitors – biochemical, AlphaScreen, primary screen (AID 1671202).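 On inhibition: 0% = both proteins with DMSO and 100% = one protein alone.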 Particulars: AlphaScreen His-mHTT/GST-CaM binding, luminescence; at 15 µM, stronger effect = higher value. For orientation: Bead proximity is the source of the signal in Alpha formats.
Sequence of Huntingtin (Homo sapiens) (P42858 whole entry, looked up, stated change not applied): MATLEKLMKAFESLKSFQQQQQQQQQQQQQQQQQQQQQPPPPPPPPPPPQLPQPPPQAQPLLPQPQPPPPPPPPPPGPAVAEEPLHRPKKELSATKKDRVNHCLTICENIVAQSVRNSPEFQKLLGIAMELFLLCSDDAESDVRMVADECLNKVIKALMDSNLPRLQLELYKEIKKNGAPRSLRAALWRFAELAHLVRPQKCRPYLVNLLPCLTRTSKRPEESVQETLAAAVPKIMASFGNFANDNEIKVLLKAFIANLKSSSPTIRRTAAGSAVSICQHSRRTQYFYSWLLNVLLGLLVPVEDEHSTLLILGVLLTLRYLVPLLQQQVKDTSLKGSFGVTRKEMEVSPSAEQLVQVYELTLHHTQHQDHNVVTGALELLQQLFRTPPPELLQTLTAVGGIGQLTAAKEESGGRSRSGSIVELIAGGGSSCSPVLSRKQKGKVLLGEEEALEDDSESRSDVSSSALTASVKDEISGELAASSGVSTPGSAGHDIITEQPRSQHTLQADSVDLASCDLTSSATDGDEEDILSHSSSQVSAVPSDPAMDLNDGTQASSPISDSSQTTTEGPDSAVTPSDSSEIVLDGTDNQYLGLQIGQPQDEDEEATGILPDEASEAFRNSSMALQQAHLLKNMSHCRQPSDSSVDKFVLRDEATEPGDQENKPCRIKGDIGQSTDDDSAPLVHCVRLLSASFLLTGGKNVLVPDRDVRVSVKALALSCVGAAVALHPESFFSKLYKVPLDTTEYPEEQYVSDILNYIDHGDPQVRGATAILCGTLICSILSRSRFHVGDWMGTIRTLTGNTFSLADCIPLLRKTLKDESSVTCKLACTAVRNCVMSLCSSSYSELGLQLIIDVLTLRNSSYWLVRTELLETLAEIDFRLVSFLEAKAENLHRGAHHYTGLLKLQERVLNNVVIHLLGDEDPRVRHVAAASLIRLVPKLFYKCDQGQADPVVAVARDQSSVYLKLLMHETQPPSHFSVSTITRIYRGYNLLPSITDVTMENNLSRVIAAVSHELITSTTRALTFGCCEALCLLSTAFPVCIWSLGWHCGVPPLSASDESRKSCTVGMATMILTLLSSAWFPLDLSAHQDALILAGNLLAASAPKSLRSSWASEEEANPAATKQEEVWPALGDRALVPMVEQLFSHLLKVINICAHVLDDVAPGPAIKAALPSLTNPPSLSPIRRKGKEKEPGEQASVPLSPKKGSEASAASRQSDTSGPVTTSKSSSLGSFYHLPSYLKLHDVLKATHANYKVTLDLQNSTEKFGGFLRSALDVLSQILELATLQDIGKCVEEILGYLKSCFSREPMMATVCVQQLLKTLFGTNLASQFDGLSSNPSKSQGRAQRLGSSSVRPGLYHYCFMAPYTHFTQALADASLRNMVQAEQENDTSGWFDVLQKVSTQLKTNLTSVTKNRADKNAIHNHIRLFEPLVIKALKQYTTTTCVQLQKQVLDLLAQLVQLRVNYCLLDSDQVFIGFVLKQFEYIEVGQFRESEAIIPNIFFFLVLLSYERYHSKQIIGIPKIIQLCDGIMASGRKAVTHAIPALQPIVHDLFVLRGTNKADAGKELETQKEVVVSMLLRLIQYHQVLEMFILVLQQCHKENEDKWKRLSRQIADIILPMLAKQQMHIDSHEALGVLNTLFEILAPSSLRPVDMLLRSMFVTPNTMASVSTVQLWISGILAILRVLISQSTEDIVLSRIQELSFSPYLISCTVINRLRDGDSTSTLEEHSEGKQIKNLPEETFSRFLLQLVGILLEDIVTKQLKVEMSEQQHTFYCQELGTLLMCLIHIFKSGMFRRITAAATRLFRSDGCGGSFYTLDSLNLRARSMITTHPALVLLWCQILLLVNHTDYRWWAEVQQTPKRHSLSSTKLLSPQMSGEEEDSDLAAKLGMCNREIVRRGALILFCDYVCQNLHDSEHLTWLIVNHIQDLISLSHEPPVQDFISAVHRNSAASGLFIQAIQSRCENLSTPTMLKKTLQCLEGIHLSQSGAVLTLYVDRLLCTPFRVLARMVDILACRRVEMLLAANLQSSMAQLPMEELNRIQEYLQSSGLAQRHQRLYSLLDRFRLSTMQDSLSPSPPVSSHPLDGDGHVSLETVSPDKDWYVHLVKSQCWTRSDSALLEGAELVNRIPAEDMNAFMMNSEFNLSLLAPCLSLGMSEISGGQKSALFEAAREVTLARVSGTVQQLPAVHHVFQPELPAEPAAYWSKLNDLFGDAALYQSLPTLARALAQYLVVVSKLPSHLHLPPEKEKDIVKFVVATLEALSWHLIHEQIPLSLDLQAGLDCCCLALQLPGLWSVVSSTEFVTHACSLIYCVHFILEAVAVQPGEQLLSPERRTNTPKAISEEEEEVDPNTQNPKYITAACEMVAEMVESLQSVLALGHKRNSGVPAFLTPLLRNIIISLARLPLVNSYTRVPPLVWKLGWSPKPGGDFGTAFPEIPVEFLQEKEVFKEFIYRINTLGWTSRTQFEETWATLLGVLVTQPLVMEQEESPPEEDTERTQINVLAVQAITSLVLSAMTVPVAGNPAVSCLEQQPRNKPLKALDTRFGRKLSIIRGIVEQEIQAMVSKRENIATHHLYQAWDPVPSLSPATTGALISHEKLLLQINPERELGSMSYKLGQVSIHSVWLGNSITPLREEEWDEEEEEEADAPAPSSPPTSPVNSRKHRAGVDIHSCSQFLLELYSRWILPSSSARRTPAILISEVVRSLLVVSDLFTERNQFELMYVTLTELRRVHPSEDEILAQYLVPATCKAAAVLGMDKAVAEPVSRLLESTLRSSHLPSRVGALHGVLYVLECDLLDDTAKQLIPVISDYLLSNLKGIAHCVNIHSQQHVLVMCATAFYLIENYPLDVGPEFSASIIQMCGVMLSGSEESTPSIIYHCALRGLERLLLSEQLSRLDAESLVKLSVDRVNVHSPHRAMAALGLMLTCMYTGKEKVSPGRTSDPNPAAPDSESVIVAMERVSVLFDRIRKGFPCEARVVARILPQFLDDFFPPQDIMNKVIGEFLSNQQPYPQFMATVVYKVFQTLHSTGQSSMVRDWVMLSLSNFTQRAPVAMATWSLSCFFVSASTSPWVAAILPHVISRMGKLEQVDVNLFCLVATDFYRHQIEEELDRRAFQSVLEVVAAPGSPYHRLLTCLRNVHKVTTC
On to `COc1ccc2c(c1)OCC/C2=N\OC(=O)c1cc(Cl)ccc1OC`, for which the inhibition result is “inactive”. The same measure for `O=C1CSC(c2cccc([N+](=O)[O-])c2)N1c1cc(Cl)ccc1O` (centres undefined): 8%; for `CCCCN(C)Cc1c(O)ccc2c1OC(=Cc1cc(OC)c(OC)c(OC)c1)C2=O`: -3.1%. As for `N#CCSc1nc2c(c(=O)n1Cc1ccccc1)C1(CCCC1)Cc1ccccc1-2`, the inhibition was -2.7%. For `CCCNC(=O)c1cn(-c2ccc(C)cc2)nn1`, the inhibition is -7.1%.

For `Nc1nc(SCC(=O)N2CCCCC2)nc2sc3c(c12)CCCC3`, the inhibition is 35%. In the case of `CCCn1cc2c3c(cccc31)CN(C(=O)Nc1cc(OC)c(OC)c(OC)c1)CC2`, the inhibition was 2.35%. Regarding `Cc1ccc(C(=O)NCCOc2cccc3cccnc23)cc1`, the inhibition is 9% and -2%. Take `Cc1ccc(C)c(C(O)=C2C(=O)C(=O)N(CCCN3CCOCC3)C2c2ccncc2)c1` (centres undefined): the inhibition was -2.8%. The value for `COc1ccc(Br)cc1S(=O)(=O)NCCCn1ccnc1` was -3.1%; that for `C=CCOc1ccc(/C=C2/C(=O)ON=C2C)cc1OCC` was 89% (active). For the compound `COc1ccccc1/C=C/CN1CCN(C)CC1`, the inhibition was -4.8%. Regarding `C=CCNC(=O)c1c(F)ccc(S(=O)(=O)N2CCCCCC2)c1F`, the inhibition was -7%. The value for `COCCN=C1Nc2ccccc2NC12CCCN(S(=O)(=O)c1cccc(OC)c1)C2` (centres undefined) was 11.2%; that for `COc1ccc(C(=O)Nc2ccc(-n3nncc3-c3ccccc3)cc2)cc1OC` was 57% (active).

As for `COc1ccc(OC)c(Nc2ncc3c(n2)CCN(Cc2ccccc2)C3)c1`, the inhibition is 10.5%. As to `COc1cc(OC)c(OC)cc1/C=C1N=C(/C=C/c2ccccc2)OC/1=O`, the inhibition is -2%. `N#CC1=C(N)C(C#N)(C#N)C(c2ccc(C3C4CCCC=C4C(C#N)=C(N)C3(C#N)C#N)cc2)C2CCCC=C12` (centres undefined): the inhibition was 81.2% (active).

As to `Cc1ccccc1N1CCN(C(=O)Cc2cn(C)c3ncccc23)CC1`, the inhibition is 10.1%. In the case of `O=C(CSc1nnc(NC(=O)c2ccccc2F)s1)Nc1ccc(Br)cc1`, the inhibition was 1.2%. For the compound `Cc1ccccc1CNC(=O)CCC1CCCN(C(=O)Nc2ccccc2F)C1` (centres undefined), the inhibition is -0.96%.

For the compound `COCCN1CCC(N2CCCN(C(=O)c3ccc(C)c(F)c3)CC2)C1=O` (centres undefined), the inhibition was 7.8%. The same measure for `CCCCN(CC)C(=O)c1cc(Cl)ccc1OC`: -8.5%. With `CCCNC(=O)C1CCN(Cc2cn(C)c3ccc(Cl)cc23)CC1`, the inhibition was -7.24%. Consider `COc1ccc(S(=O)(=O)N2CCC(C(=O)N3CCOCC3)CC2)cc1OC`, for which the inhibition was -0.7%. On to `Cc1ccc(C(=O)N2CCc3sc(C(=O)NCc4ccco4)cc3C2)cc1`, for which the inhibition was 13.6%.

In the case of `COc1cc(OC)c(NC(=O)N2CC3CCCN3c3ccccc32)cc1Cl` (centres undefined), the inhibition was 38.8%. The same measure for `CCCCN=C(C(=O)Nc1ccc(Cl)c(C(F)(F)F)c1)c1ccccc1NC(C)=O`: 0%. The value for `Cn1nc(COc2ccc(F)cc2)c2c1CCN(C(=O)Nc1ccc(F)cc1)C2` was 80% (active).

As to `COc1cccc(Nc2ncc3c(n2)CCN(Cc2ccc(F)c(F)c2)C3)c1`, the inhibition is 33.9%. For `Cc1c(C)n(Cc2ccccc2)c2ccc(C(=O)N3CCN(C(=O)c4ccccc4)CC3)cc12`, the inhibition was 99% (active).

For the compound `CCCCN(C)S(=O)(=O)c1ccc(C(=O)Nc2nnc(C)o2)cc1`, the inhibition was 32%. `CCOc1cccc2cc(C(=O)Nc3ccc(Cl)cc3Cl)c(=O)oc12`: the inhibition is 1%. Consider `Cc1ccc(S(=O)(=O)Nc2cc(S(=O)(=O)O)c(N)c3c2C(=N)c2ccccc2C3=O)cc1`, for which the inhibition is 94% (active).

As for `COc1ccc(CN(CC(=O)NCCc2ccccc2)S(=O)(=O)c2cccnc2)cc1`, the inhibition was -5.6%. For the compound `CCCn1c(=O)c2sc(N3CCCC3)nc2n(CC(=O)Nc2cc(F)cc(F)c2)c1=O`, the inhibition was -10.6%. The same measure for `COc1ccccc1-c1nc(C2CCN(C(=O)c3cc4cc(Cl)ccc4[nH]3)CC2)no1`: 80.8% (active); for `O=C(NCc1ccccn1)C1CN(C(=O)c2ccncc2)CC12CCCCC2` (centres undefined): -2.9%; for `CC1CCN(CC(O)COC2CC3CCC2(C)C3(C)C)CC1` (centres undefined): -1.1%.

As to `Cc1ccc(NC(=O)O[C@H]2CCC23CCCCC3)cc1`, the inhibition is -86.9%.

For `COc1ccc(C=CC(=O)NCCN2CCn3cc(OC)c(=O)cc3C2=O)cc1OC`, the inhibition is -2.5%. The same measure for `Cc1ccc(C(C)C)cc1OCCN1CCCC1`: -3.2%; for `COCc1cc(C)nc2sc(C3=NC(C)(C)Cc4ccccc43)c(N)c12`: 58% (active); for `Cc1cc(OCC(=O)Nc2c(C)cccc2C)ccc1Cl`: -6.2%. Regarding `O=C(/C=C/c1ccc(Cl)cc1)Nc1cc2ccccc2oc1=O`, the inhibition is 0%. The value for `CCOC(=O)CCNC(=O)N1CCn2cccc2C1c1ccc(Cl)cc1` (centres undefined) was 82.4% (active); that for `CCOc1ccc(Br)c(/C=C2\C(=O)Nc3ccc(Br)cc32)c1` was 31%; that for `COc1ccc(C2SCCN2C(=O)c2cc3ccccc3oc2=O)cc1` (centres undefined) was 0%. For `COc1ccc(NCc2ccc(OC)c(C)c2)cc1`, the inhibition was 52% (active). The same measure for `O=C(Nc1ccc(Cl)cc1)c1ccc(N2CC3CC(C2)c2cccc(=O)n2C3)c([N+](=O)[O-])c1` (centres undefined): 6%; for `CC(C)N1COc2ccc3c(=O)c(-c4ccccc4)coc3c2C1`: -2.5%; for `Cc1ccc(-c2nnc(C(=O)c3ccccc3)o2)cc1`: 0.5%.

On to `C=CCN1C=C(c2ccc3ccccc3n2)C(C#N)c2ccccc21` (centres undefined), for which the inhibition is 15%.

As to `CCC(C(=O)NCC(C)(O)CCSC)c1ccccc1` (centres undefined), the inhibition is -4.2%. The value for `Cc1ccccc1-c1noc(C2CCCN2C(=O)NCc2ccc(F)cc2)n1` (centres undefined) was 68.5% (active); that for `Cc1cc(S(=O)(=O)NCC2(O)CCOCC2)c(Cl)cc1Cl` was -11.3%.

`COc1ccc(C)cc1NC(=O)N1CC2CC(NC(=O)c3cccs3)C1C2` (centres undefined): the inhibition is 3.7%. As for `Cc1ccc(C)c(C2CC(c3ccccc3Cl)=NN2C(=O)CN2CCOCC2)c1` (centres undefined), the inhibition was 79.4% (active). The same measure for `COc1cccc(/C=C2\SC(=N)N(c3ccc(F)cc3)C2=O)c1`: 3%; for `CC(Oc1ccc(Cl)cc1)C(=O)N1CCn2c(nnc2C(C)C)C1` (centres undefined): 2.1%; for `CCC(NC(=O)c1ncn[nH]1)c1ccccc1` (centres undefined): 89.5% (active). For `COc1cc(OC)c(OC)cc1C=Nc1ccccc1C(=O)O`, the inhibition was 5.4%. For the compound `CCOC(=O)N1CCC2(CC1)N=C(c1ccccc1O)CC(c1ccc(F)c(Cl)c1)N2` (centres undefined), the inhibition is 51.8% (active). The same measure for `CC(C)(C)CC(=O)N1CC(C(=O)NC2CC2)C(c2ccc(F)cc2)C1` (centres undefined): -0.9%; for `CSc1nc(SC)c2c3c(sc2n1)CSC(C)(C)C3`: 2%; for `Cc1ccc(CNC(=O)C2(C)CCCN(S(=O)(=O)c3cc(C)c(C)cc3C)C2)cc1` (centres undefined): 52.3% (active). Consider `O=C(NCc1ccc2[nH]c3c(c2c1)CCCC3)C1CC1`, for which the inhibition is 7.3%. Regarding `O=C(Nc1c2c(nn1-c1ccc(Cl)cc1)CSC2)c1ccc(F)cc1`, the inhibition is 21%.

Consider `O=C(NC(Nc1cccc([N+](=O)[O-])c1)C(Cl)(Cl)Cl)c1ccc(Br)cc1` (centres undefined), for which the inhibition is 76% (active). The value for `O=S(=O)(NCCN1CCOCC1)c1ccc(I)cc1` was -0.7%; that for `COc1ccc([N+](=O)[O-])cc1NCc1ccccc1Br` was -6.4%; that for `CNC(=O)N1CCc2nc3cc(-c4ccc(OC)cc4)[nH]n3c(=O)c2C1` was 9.34%. Consider `Oc1c(C(Nc2ccccn2)c2cccnc2)ccc2cccnc12` (centres undefined), for which the inhibition is 100% (active). The value for `COc1ccc(C=C2Oc3cc(OC(C)=O)ccc3C2=O)c(OC)c1OC` was 16.2%; that for `CCOC(=O)N1CCN(C(=O)C2CC(c3ccc(F)cc3)=NO2)CC1` (centres undefined) was 100% (active); that for `CC(=O)NC(c1cccs1)c1cc(Cl)c2cccnc2c1O` (centres undefined) was 70% (active) and 100% (active). The same measure for `O=[N+]([O-])c1ccccc1/C=C/CN1CCN(c2ccccc2)CC1`: 32.8%. On to `C#CCOc1ccc(/C=C2\NC(=O)N(CC(=O)Nc3cccc(C)c3)C2=O)cc1OC`, for which the inhibition is 3%. Turning to `CCn1c(=NC(=O)c2ccc(S(=O)(=O)N(C)C)cc2)sc2cc(F)ccc21`, the inhibition is 3%. The same measure for `COc1cccc(N2CCN(C(=O)c3ccc(Cl)cc3Cl)C(C)C2=O)c1` (centres undefined): 3.4%; for `O=C(c1cccs1)N1C[C@H](n2cc(C3CC3)nn2)[C@@H](O)C[C@@H]1c1ccccc1`: 4.1%; for `O=C(NC1CCCCC1)C1CC(c2ccc(F)cc2)=NO1` (centres undefined): -5.78%. Turning to `CCN(CC)S(=O)(=O)N(CC(=O)NC(C)(C)C)Cc1ccc(F)cc1`, the inhibition is -4%. The value for `Cc1nc(-n2cccc2)sc1C(=O)NCc1cc(-c2ccco2)on1` was -1.3%; that for `C[C@H]1[C@H](NC(=O)c2cccc(N(C)C)c2)CC[C@@]23CCCN2C(=O)CCC[C@@H]13` was -15.6%.

With `CCCN(CCC)CCCNC(=O)CSc1nc2nc(C)c(Cc3ccccc3)c(C)n2n1`, the inhibition was 7%. On to `O=C(CCC(=O)N1CC2CCCN2c2ccccc21)NCc1cccc(Br)c1` (centres undefined), for which the inhibition is 36.6%.

Consider `O=C(CSc1nc(-c2ccccc2)nc2c1CCCC2)c1ccc(O)c(O)c1`, for which the inhibition is 52% (active). The value for `CCOCCCNC(=O)C1CCCN(c2nccc(C)n2)C1` (centres undefined) was -8.18%; that for `COc1ccc(Cl)cc1C(=O)N1CCN(c2ccc3nnc(-c4ccco4)n3n2)CC1` was 72% (active); that for `Cc1ccc(NC(=O)CN2CCN(c3ccccn3)CC2)cc1F` was 2%.

For the compound `O=C1CCCC2=C1C(c1cccc(Br)c1)n1nc(-c3ccccc3)nc1N2` (centres undefined), the inhibition is -1.86%. The same measure for `O=C(C[C@H]1C(=O)N(c2ccc(F)c(F)c2)C[C@@H]1Cc1ccccc1)Nc1ccccc1`: 52.3% (active); for `COc1ccc(C2=NOC(C(=O)N3CCC4(CC3)OCCO4)C2)cc1OC` (centres undefined): -8.22%; for `CSc1ccc(Oc2cccc3c2S(=O)(=O)N([C@H](C)c2ccccc2)C[C@@H](COCc2ccccc2)O3)cc1C`: -4.7%. The value for `CC(=O)N(C)C1(C(=O)NC2CCCCC2)CCCCC1` was 4%. Take `Cc1ccc(C(=O)N2CCCC(COc3ccc(C(=O)N4CCOCC4)cc3)C2)cc1` (centres undefined): the inhibition is 5.35%. The same measure for `COc1cc(SC#N)ccc1N=Cc1c(C)[nH]n(-c2ccc(Br)cc2)c1=O`: 2%; for `CSc1ccc(C2C=C(c3cccs3)Nc3nnnn32)cc1` (centres undefined): 2%.
